Source: PubChem BioAssay
p53null 32C kill: kills p53 null cells at the permissive temperature; 55,000 compounds, 0.62% hits; Potency, µM (top dose mostly 46.1 µM), for the others: at the highest dose activity change, negative = cytotoxicity, usual class: cytotoxic; H1299-neo p53 null cells, ATP luminescence, 24 h, 32C;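 also: potency is read from the fitted curve at half-maximal effect; 0% = DMSO only and -100% = full killing by 100 µM tamoxifen; nearly all actives have a fitted effect of over 55% in size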
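AC50 values derive from Hill modelling of qHTS concentration-response data (up to 46 uM) in H1299-neo cells. Cells were treated 24 h at 32C following overnight attachment at 37C; viability was read as cellular ATP.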
S16 viability: S16 Schwann cell cytotoxicity | S16 Pmp22-F2sN Schwann cells viability, CellTiter-Glo, 24 h | Potency, µM (series often up to 57.5 µM), without a hit: top-dose activity change, negative = cytotoxicity, usual class: cytotoxic | 43,000 compounds, 0.48% hits | AID 1508642; also: potency is read from the fitted curve at half-maximal effect; % is scaled to controls: 0 for no effect and ±100 for the full control effect; nearly all actives have a fitted effect of over 65% in size
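S16 Schwann cells carrying the Pmp22-F2sN reporter, seeded in 1536-well format, were exposed to library compounds for 24 h at 37C. Viability was read as CellTiter-Glo luminescence after 15 min at room temperature.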
OvCa metastasis: blocks SKOV3ip1 adhesion and invasion in omental model | SKOV3ip1-GFP adhesion/invasion on 3D omental model, fluorescence | AID 1963576 | 46,000 compounds, 0.1% hits | Potency, µM (highest dose often 45.8 µM), for inactives: at the highest dose activity change, negative = inhibition, hits mostly inhibitors;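 also: potency is read from the fitted curve at half-maximal effect; plate controls were DMSO wells for no effect and tomatine positive control wells for full effect; nearly all actives have a fitted effect of over 65% in size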
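qHTS, 4-pt dose (0.36-46 umol/L); SKOV3ip1-GFP, 1,200 cells/well, no FBS; primary omental fibroblast/mesothelial co-culture 48 h pre-grown; 2 h RT + 16 h 37 C; PBS wash, 4% PFA; GFP count 488/509 nm.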
pS6 MEF inh: mTORC1 pathway inhibition measured by phospho-rpS6. Potency, µM (series often up to 38.3 µM), without a hit: at the highest dose activity change, negative = inhibition, hits mostly inhibitors. 44,000 compounds, 0.78% hits. Tsc2-/- p53-/- MEF, phospho-rpS6 immunofluorescence/PI, 24 h;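 also: potency is read from the fitted curve at half-maximal effect; plate controls were DMSO for no effect and rapamycin for full effect; nearly all actives have a fitted effect of over 50% in size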
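Cell-based qHTS: Tsc2-/- p53-/- MEF, 24 h cpd, 37 °C; fix/perm, anti-phospho-S6 Alexa-488 + PI; Acumen 488 nm scan; pS6/PI ratio, % positive cells; rapamycin 7.5 nM = inhibition ref; PI count = viability.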
PMP22 txn: PMP22 gene transcription modulation | 43,000 compounds, 2% hits | S16 Pmp22-F2sN Schwann cells (luciferase reporters placed in the Pmp22 gene), FLuc/NLuc coincidence luminescence, 24 h | Potency, µM (doses to about 57.5 µM), for inactives: at the highest dose activity change, negative = inhibition, actives largely listed as inhibitors; active = clear falling dose curves in both reporters; inconclusive = both reporters move, but less clearly or upward; inactive = either reporter flat; the % is the NLuc reporter signal; also: potency is read from the fitted curve at half-maximal effect; % is scaled to controls: 0 for no effect and ±100 for the full control effect
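S16(c9) Schwann cells with FLuc/NLuc coincidence reporter in the Pmp22 3' UTR; compounds pin-transferred, 24 h at 37C. Dual-luciferase read: FLuc first, then NLuc after Stop&Glo, each 10 min at room temperature.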
p53null 39C tox: selectivity test: cytotoxicity in p53 null cells, nonpermissive temperature. Potency, µM (titrated, usually from 46.1 µM), for the others: top-dose activity, negative = cell killing, hits mostly cytotoxic. AID 904. H1299 p53-null (neo) cells, 39C, ATPlite viability, 24 h. 55,000 compounds, 0.97% hits;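 also: potency is read from the fitted curve at half-maximal effect; 0% = DMSO only and -100% = full killing by 100 µM tamoxifen; nearly all actives have a fitted effect of over 50% in size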
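ATP-luminescence viability readout (ATPlite, 20 min RT) after 24 hr compound treatment at 39C of H1299-neo or H1299-p53A138V cells; titration up to 46 uM; normalized to DMSO and 100 uM tamoxifen; Hill-fit AC50.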
NLuc saturating: NanoLuc enzyme inhibition artifact for PMP22 screen. Secreted NLuc enzyme (filtered S16 cell medium), Nano-Glo luminescence. Potency, µM (top dose mostly 57.5 µM), without a hit: at the highest dose activity change, negative = inhibition, actives largely listed as inhibitors. 690 compounds, 4% hits. shares compounds with PMP22 txn. AID 1508638; also: potency is read from the fitted curve at half-maximal effect; % is scaled to controls: 0 for no effect and ±100 for the full control effect
NLuc Km counter: NanoLuc inhibition at Km substrate, PMP22 artifact check | shares compounds with PMP22 txn | secreted NLuc enzyme, coelenterazine luminescence, Km conditions | Potency, µM (highest dose often 57.5 µM), for the others: at the highest dose activity change, negative = inhibition, actives largely listed as inhibitors | 690 compounds, 5% hits | AID 1508639; also: potency is read from the fitted curve at half-maximal effect; % is scaled to controls: 0 for no effect and ±100 for the full control effect
FLuc ctr PMP22: counter-screen for PMP22 expression modulators: firefly luciferase inhibition. AID 1508640. 690 tested, under 10 active. shares compounds with PMP22 txn. purified P. pyralis FLuc, luminescence, 10 min. Potency, µM (top dose mostly 57.5 µM), for inactives: top-dose activity, negative = inhibition, actives largely listed as inhibitors; also: % of control where 0% means no effect
Target sequence (P08659 whole entry, looked up): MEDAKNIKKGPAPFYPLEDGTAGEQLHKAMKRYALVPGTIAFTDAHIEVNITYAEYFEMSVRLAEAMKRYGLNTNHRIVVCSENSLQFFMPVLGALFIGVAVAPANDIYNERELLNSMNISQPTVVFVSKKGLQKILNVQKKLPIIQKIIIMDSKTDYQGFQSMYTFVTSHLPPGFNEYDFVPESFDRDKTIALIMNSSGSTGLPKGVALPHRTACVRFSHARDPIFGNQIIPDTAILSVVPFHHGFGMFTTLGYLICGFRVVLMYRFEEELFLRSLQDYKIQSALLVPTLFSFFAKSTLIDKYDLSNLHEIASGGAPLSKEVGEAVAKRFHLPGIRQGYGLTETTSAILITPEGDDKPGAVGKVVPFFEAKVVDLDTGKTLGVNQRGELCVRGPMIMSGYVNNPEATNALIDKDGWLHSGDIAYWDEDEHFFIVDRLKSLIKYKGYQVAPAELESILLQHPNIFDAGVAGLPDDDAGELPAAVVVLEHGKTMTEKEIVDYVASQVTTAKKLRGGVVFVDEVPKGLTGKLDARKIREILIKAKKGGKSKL
S16 viab conf: S16 Schwann cell cytotoxicity, confirmatory | shares compounds with PMP22 txn | S16 Schwann cells viability, CellTiter-Glo ATP luminescence, 24 h | Potency, µM (highest dose often 57.5 µM), inactives show at the top dose activity change, negative = viability loss, hits mostly cytotoxic | 690 compounds, 7% hits | AID 1508641; also: potency is read from the fitted curve at half-maximal effect; % is scaled to controls: 0 for no effect and ±100 for the full control effect
PMP22 txn cnf: confirmation of modulators of PMP22 gene transcription in S16 cells | Potency, µM (series often up to 57.5 µM), without a hit: at the highest dose activity change, negative = inhibition, most hits filed as inhibitors | S16 Schwann cells Pmp22-F2sN, dual luciferase, 24 h | shares compounds with PMP22 txn | 690 compounds, 22% hits | AID 1508646; active = clear falling dose curves in both reporters; inconclusive = both reporters move, but less clearly or upward; inactive = either reporter flat; the % is the FLuc reporter signal; also: potency is read from the fitted curve at half-maximal effect
Numbers without * were called inactive; i = inactive; ? = inconclusive; · = no result given. An excerpt weighted towards active compounds, which were near 3.1% of everything screened. Unless noted, calls follow the shape of the dose curve; as a rule, active = well fitted curve in the direction sought with a large enough effect; inconclusive = small, poorly fitted or top-dose-only effect, or another doubt; inactive = no such curve, though single readings can be large; an effect the other way counts as inactive or inconclusive.

SMILES | p53null 32C kill | S16 viability | OvCa metastasis | pS6 MEF inh | PMP22 txn | p53null 39C tox | NLuc saturating | NLuc Km counter | FLuc ctr PMP22 | S16 viab conf | PMP22 txn cnf
CN(C)CCN(Cc1ccco1)C(=O)c1cc2c(s1)-c1ccccc1OC2 | 7.0% | ? | ? | 5.21µM* | 16.8µM* | ? | -13.8% | 4.1% | 1.6% | ? | ?
C=CCn1c(=O)c2cnc(Nc3ccc(N4CCN(C)CC4)cc3)nc2n1-c1cccc(C(C)(C)O)n1 | · | · | 4.7% | · | · | · | · | · | · | · | ·
COc1ccc(-c2noc(CSc3nnc(C)n3-c3ccc(C)cc3)n2)cc1 | -9.1% | ? | 1.5% | -14.8% | ? | -7.5% | · | · | · | · | ·
CCOc1cc(CNc2ccc(O)cc2)ccc1OCc1ccc(Cl)cc1 | 1.6% | ? | -16.3% | ? | 7.81µM* | ? | 17.2µM* | 19.3µM* | ? | -5.4% | -40.1%
COc1ccc(Nc2nc3c(S(=O)(=O)c4ccc(C)cc4)nnn3c3ccsc23)cc1Cl | -11.3% | -8.6% | -3.0% | -1.0% | 8.97µM* | ? | -5.9% | -15.3% | -1.4% | ? | ?
Cc1cccc(C)c1NC(=O)CSc1nc(-c2cccs2)cc(C(F)(F)F)n1 | 9.3% | 9.2% | i | ? | -23.0% | -11.4% | · | · | · | · | ·
Cc1ccc(C)c(N2CCN(C(=O)c3cccc(-n4c(C)nc5cccnc54)c3)CC2)c1 | 3.3% | ? | -1.9% | -8.4% | ? | 0.2% | · | · | · | · | ·
CCOc1ccc(-n2nc3ccc(NC(=O)Cc4ccccc4)cc3n2)cc1 | -7.1% | ? | ? | 2.2% | 5.04µM* | 27.9% | -5.0% | 1.1% | ? | 3.5% | -2.4%
O=C(NC1CCN(Cc2ccccc2)CC1)c1ccc(Cn2c(=O)c3ccccc3n(Cc3ccc(Cl)cc3)c2=O)cc1 | 9.5% | 4.7% | -9.5% | -3.0% | 12.1µM* | -10.3% | -7.2% | -0.2% | 8.3% | 12.2µM* | 10.9µM*
COc1cccc(NC(=O)CCCn2c(=O)c3cccn3c3cccnc32)c1 | -5.7% | 0.2% | i | 3.3% | ? | -13.2% | ? | ? | -0.2% | 3.7% | ?
CCOC(=O)C1CCN(C(=O)c2ccc3c(=O)n4nc(Nc5ccccc5)sc4nc3c2)CC1 | -9.4% | 4.2% | i | -4.6% | 5.32µM* | 22.9% | ? | ? | ? | 5.9% | -23.1%
COc1ccccc1NC(=O)CSc1ncc2c(n1)-c1cc(Cl)ccc1N(C)S2(=O)=O | 13.9% | -26.5% | 8.9% | 8.4% | -24.3% | 1.0% | · | · | · | · | ·
CC(C)c1noc(N2CCC(COc3ccc(-c4ccc(S(C)(=O)=O)cc4)nc3)CC2)n1 | · | · | -12.0% | · | · | · | · | · | · | · | ·
CCOc1ccc(OCC)c(NC(=O)CN(C)S(=O)(=O)c2ccc3c(c2)CCCC(=O)N3)c1 | 3.8% | -3.7% | -6.8% | 6.8% | 20µM* | -21.8% | -3.9% | -1.6% | 0.3% | 3.5% | -22.7%
Cc1c(Cl)cccc1Nc1nn2c(=O)c3ccc(C(=O)NCCc4ccccc4)cc3nc2s1 | ? | ? | i | -3.0% | 10µM* | ? | -15.2% | ? | 0.9% | 27.3µM* | 14.5µM*
COc1cc(NC(=O)CCS(=O)(=O)c2nc(-c3cccs3)cc(C(F)(F)F)n2)cc(OC)c1OC | 25.1% | ? | ? | ? | ? | 8.0% | · | · | · | · | ·
OC[C@H]1O[C@@H](Oc2cc(O)cc(C=Cc3ccc(O)cc3)c2)[C@H](O)[C@@H](O)[C@H]1O | · | · | 5.0% | · | · | · | · | · | · | · | ·
COC(=O)Nc1ccc(-c2nc(N3CCOCC3)c3cnn(C4CCN(C(=O)OC)CC4)c3n2)cc1 | · | · | 27.5% | · | · | · | · | · | · | · | ·
COc1ccc(-c2ccc3c(N4CCOCC4)nc(N4C[C@@H](C)O[C@@H](C)C4)nc3n2)cc1CO | · | · | -5.2% | · | · | · | · | · | · | · | ·
COc1ccc(CC2SC(=O)NC2=O)cc1C(=O)NCc1ccc(C(F)(F)F)cc1 (configuration not stated) | · | · | 1.5% | · | · | · | · | · | · | · | ·
CC(C)c1ccc(N2C(=O)CSC23C(=O)N(Cc2ccccc2)c2ccccc23)cc1 (configuration not stated) | 37.8% | 3.2% | i | 1.6% | ? | 39.3% | · | · | · | · | ·
CC(=O)Nc1ccc([C@H](C)C(=O)Nc2ncc(C(C)C)s2)cc1 | · | · | -0.8% | · | · | · | · | · | · | · | ·
COc1cc(NC(=O)c2ccc(-c3ccc(Cl)cc3)o2)cc(OC)c1 | · | · | -4.5% | · | · | · | · | · | · | · | ·
CCNC(=O)Nc1ccc2ncc(Nc3ccc(C)cc3)nc2n1 | · | · | -4.0% | · | · | · | · | · | · | · | ·
